Assay results published in publication PMC4336329 (PLoS ONE, 2015).
Screen size: about 310,000 compounds; about 14,000 (4.5%) showed an effect of 50% or more. Effects have a minus sign here. Only a selection was taken, and strong results are over-represented in it overall.

These compounds were tested against human ether-à-go-go-related gene (hERG) potassium channel (human, UniProt Q12809) (assay: primary screen, population patch clamp on CHO cells stably expressing hERG; higher = less effect of the substance).
Chain of human ether-à-go-go-related gene (hERG) potassium channel (Q12809 whole entry, looked up): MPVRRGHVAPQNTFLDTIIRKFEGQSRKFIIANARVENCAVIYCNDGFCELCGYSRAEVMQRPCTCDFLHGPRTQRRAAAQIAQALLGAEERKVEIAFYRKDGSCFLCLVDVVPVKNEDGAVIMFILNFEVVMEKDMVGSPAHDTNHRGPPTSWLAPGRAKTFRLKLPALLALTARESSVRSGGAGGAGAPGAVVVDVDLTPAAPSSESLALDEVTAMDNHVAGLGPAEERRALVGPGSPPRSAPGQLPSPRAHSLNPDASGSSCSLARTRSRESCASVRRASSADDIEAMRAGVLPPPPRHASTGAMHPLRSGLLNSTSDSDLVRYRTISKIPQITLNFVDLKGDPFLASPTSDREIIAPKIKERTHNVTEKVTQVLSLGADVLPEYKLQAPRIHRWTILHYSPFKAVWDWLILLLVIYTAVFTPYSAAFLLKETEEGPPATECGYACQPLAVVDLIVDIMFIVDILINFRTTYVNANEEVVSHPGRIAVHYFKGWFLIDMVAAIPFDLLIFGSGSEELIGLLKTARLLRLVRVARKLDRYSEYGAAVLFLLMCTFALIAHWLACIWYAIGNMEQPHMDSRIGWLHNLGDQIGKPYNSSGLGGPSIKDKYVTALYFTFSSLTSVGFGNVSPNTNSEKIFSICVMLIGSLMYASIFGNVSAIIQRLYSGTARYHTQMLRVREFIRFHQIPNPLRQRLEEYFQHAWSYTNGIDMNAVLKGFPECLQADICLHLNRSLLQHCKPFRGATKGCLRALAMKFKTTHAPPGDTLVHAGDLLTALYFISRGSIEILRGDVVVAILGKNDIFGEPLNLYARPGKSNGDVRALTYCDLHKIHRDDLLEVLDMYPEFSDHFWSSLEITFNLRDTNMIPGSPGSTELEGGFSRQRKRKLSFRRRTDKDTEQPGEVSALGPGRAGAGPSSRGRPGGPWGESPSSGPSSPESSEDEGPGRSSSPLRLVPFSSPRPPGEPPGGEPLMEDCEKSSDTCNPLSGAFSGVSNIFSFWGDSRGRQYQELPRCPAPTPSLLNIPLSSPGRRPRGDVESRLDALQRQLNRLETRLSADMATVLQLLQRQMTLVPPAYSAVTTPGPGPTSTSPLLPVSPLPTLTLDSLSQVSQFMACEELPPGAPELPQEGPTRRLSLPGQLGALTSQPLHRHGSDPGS
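Also: peak tail current of the secondary pulse compared with the same well before compound.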

SMILES | hERG current change (%, negative = inhibition) at 10uM [%]
C=C(C)COc1ccc2c(C)c(CC(=O)N3C[C@H]4C[C@@H](C3)c3cccc(=O)n3C4)c(=O)oc2c1 | -48.5
Cc1ccccc1NC(=O)CSc1ccncc1 | -1.94
CCC(C)(C)n1nnnc1C(C(C)C)N1CCC(C(N)=O)CC1 (stereo not drawn) | 10.4
COc1ccc(C(=O)COC(=O)CNC(=O)c2cccc(OC(F)F)c2)cc1 | -64.6
COc1ccc(N2CCN(CCC(=O)c3ccc4ccccc4c3)CC2)cc1 | -11.2
O=C(Cn1ncc2c([nH]c3ccccc32)c1=O)NCCc1ccccc1 | 3.06
Cc1cc(C)cc(NC(=O)N2CCC(NC(=O)c3ccc(F)cc3)CC2)c1 | -35.5
CCOC(=O)C1CCCN(c2c(N3CCN(C4CCCCC4)CC3)c(=O)c2=O)C1 (stereo not drawn) | -55.8
COCc1ccc(CN2CCCC(CO)(Cc3cccc(OC)c3)C2)o1 (stereo not drawn) | -26.2
Cc1ccc2nc3nc(NCC4CCCO4)c(C(=O)NC4CCCC4)cc3c(=O)n2c1 (stereo not drawn) | -75.6
C=CCn1c(O)c(N=NC(=O)c2cccnc2)c2cc(Br)ccc21 | -16.1
O=C(NCC12CC3CC(C1)CC(CNC(=O)N1CCCC1)(C3)C2)N1CCCC1 | -3.73
COc1ccc(OC)c(-c2csc(NC(=O)CSc3nnnn3C)n2)c1 | 4.17
O=[N+]([O-])c1ccc(Cl)cc1CN1CCCCCC1 | -3.36
CN(C(=O)c1cccc(N2C(=O)C3C4C=CC(C4)C3C2=O)c1)C1CCCCC1 (stereo not drawn) | 0.921
CC(=O)OCC(=O)[C@@]1(OC(C)=O)[C@@H](C)C[C@H]2[C@@H]3C[C@H](F)C4=CC(=O)C=C[C@]4(C)[C@@]3(F)[C@@H](O)C[C@@]21C | -15.1
COc1ccc(C(=O)N2CCN(Cc3ccc4c(c3)OCO4)CC2)cc1[N+](=O)[O-] | -44.6
Cc1ccc(NCc2nnc(SCC(=O)N(Cc3ccccc3)C(C)(C)C)o2)c(C)c1 | -9.53
Cc1nc(Nc2ccc3c(c2)OCCO3)c2oc3ccccc3c2n1 | -5.62

SMILES | hERG current change (%, negative = inhibition) at 10uM [%]
CC1(C)CC(CC(=O)NNc2nc(-c3ccccc3)cs2)C(=O)O1 (stereo not drawn) | -2.28
COc1ccc(NS(=O)(=O)c2ccc(Oc3ncccn3)cc2)cc1 | 3.85
CCN(C(=O)c1cc2c(=O)n3ccccc3nc2n1CCCOC)C1CCCCC1 | -2.32
CC(=O)Nc1nc(COc2ccccc2)cs1 | -4.04
COc1cccc(C2CC(c3cccc(NS(C)(=O)=O)c3)=NN2C(=O)c2ccccc2)c1OC (stereo not drawn) | -40.5
O=C(c1ccccn1)N(Cc1ccco1)C1(C(=O)NC2CCCC2)CCCCC1 | -5.62
CCOC(=O)C1(CC2CC2)CCN(Cc2cn[nH]c2-c2cccc(F)c2)CC1 | -91.6
COc1ccc(CNC(=O)C(=O)NC2CCC(C)CC2)cc1 (stereo not drawn) | 19.4
COc1ccccc1NC(=O)NCCCN1CCN(c2cccc(Cl)c2)CC1 | -73.7
Cc1[nH]c2ccccc2c1/C=N\NC(=O)c1ccco1 | 11.1
Cc1ccc(NC(=S)N(CCN2CCCCC2)Cc2ccco2)cc1C | -80.3
COc1ccccc1C(=O)N1CCC(N2CCN(c3ccccc3)CC2)CC1 | -8.58
CC(C)C[C@@H](CO)N1CCN(CCc2ccccc2)CCC1=O | -23
Cc1cn2c(-c3ccc(Cl)cc3)nnc2s1 | -33.3
C=CCNc1nc(NCc2ccccc2)c(C#N)c2c1CN(C)CC2 | -68.1
N#CC1=C(SCC(=O)c2cc3ccccc3oc2=O)NC(=O)C(C#N)C12CCCC2 (stereo not drawn) | -54.5
Cn1c2c(c(=O)n(C)c1=O)C(CC(=O)Nc1ccccc1)C(=O)N2 (stereo not drawn) | 2.49
Cn1cccc1C(=O)OCc1csc(-c2ccccc2)n1 | -20.9
CCN(CC)CCCNc1nc(-n2nc(C)cc2C)nc2sc3c(c12)CC(C)(C)OC3 | -23

SMILES | hERG current change (%, negative = inhibition) at 10uM [%]
Cc1c(C)n(-c2ccccc2)c2ncnc(NCCCN(C)C)c12 | 0.841
COc1cccc(NC(=O)CN(C)C(=O)CC(NC(=O)c2ccccc2Cl)c2ccccc2)c1 (stereo not drawn) | -49.7
O=C(NCC(O)c1ccccc1)c1ccc(Cl)c(S(=O)(=O)N2CCCCC2)c1 (stereo not drawn) | 8.95
COc1cccc(N2CCN(C(=O)CN(C)S(=O)(=O)c3ccc4c(c3)c(=O)n(C)c(=O)n4C)CC2)c1 | -10.8
CCN1CCN(C(c2cccs2)C(C)NC(=O)CC(C)C)CC1 (stereo not drawn) | -6.37
CC(C)C[C@H](NC(=O)c1cc2cc(Cl)ccc2n1C)C(=O)N1CCC(C(=O)O)CC1 | 13.5
CCc1noc(C)c1C(=O)Nc1nnc(C(CC)CC)s1 | -16.9
O=C(C1CCN(c2nnc(-n3cccc3)s2)CC1)N1CCN(Cc2ccc3c(c2)OCO3)CC1 | -68.2
Cc1sc2nc(C(C)C)nc(SCC(=O)N3CCOCC3)c2c1C | -0.958
CN1CCN(c2ccc(S(=O)(=O)N3CCCCC3)cc2NC(=O)CSCc2ccccc2)CC1 | -20.5
O=C(NC1CC1)c1ccc(CS(=O)(=O)c2c(Cl)cccc2Cl)o1 | -5.87
CCOc1ccc(N2C(=O)CC(N3CCN(c4ccc([N+](=O)[O-])cc4)CC3)C2=O)cc1 (stereo not drawn) | -28.3
COc1ccc(CC(=O)Nc2cc(S(=O)(=O)N3CCOCC3)ccc2N2CCOCC2)cc1 | 0.344
CCOC(=O)c1cnc(SC)nc1Oc1cccc(NS(=O)(=O)c2ccccc2)c1 | 16.1
COCCNC(=O)/C(C#N)=C/c1ccc(O)cc1 | 10.6
O=C1Cc2ccccc2Sc2ccccc21 | 1.13
O=C(CC1C(=O)NCCN1Cc1ccc(-c2ccccc2)cc1)NCCCn1ccnc1 (stereo not drawn) | 14
CC(C)n1cc(CN2CCC(Oc3ccc(C(=O)N4CCCCC4)cc3)CC2)cn1 | -31.6
COc1ccc(-c2cc(C(F)(F)F)nc(N3CCCCCC3)n2)cc1 | 2.13
